Sampled rows, rich in hits. Any-hit rate of the full collection: about 2.6%.
COUP-TFII inh = blocks human COUP-TFII nuclear receptor; HEK293T NGFI-A luciferase reporter, luminescence; inhibition, % at 8.6 µM; 370,000 tested, 0.7% active; AID 686940;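 active = inhibition above a per-plate cutoff, mean inhibition of test wells between control levels plus 3 SD, cut at about 38% in these data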;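 also: cells cotransfected with COUP-TFII expression vector driving the NGFI-A reporter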
Target sequence (P24468 whole entry, looked up): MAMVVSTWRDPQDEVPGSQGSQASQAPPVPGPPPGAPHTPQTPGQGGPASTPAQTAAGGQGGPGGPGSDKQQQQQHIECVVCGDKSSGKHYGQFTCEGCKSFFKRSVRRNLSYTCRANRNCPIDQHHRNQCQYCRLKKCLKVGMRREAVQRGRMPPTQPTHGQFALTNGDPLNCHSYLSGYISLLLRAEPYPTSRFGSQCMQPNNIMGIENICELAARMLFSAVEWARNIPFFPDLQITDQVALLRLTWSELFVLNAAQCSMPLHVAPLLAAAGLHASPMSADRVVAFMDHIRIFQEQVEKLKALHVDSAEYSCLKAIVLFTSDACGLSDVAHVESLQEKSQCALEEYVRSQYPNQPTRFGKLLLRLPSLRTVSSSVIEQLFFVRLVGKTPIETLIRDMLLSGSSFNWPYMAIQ
Jurkat NFkB inh = lowers PMA/ionomycin-induced NF-kB signal in Jurkat cells | 330,000 tested, 0.53% active | AID 435003 | inhibition, % at 4 µM | PMA/ionomycin-induced NF-kB luciferase reporter, luminescence; in the data active = inhibition above about 50%
Cardio protect = modulators protecting cardiomyocytes from myocardial damage. AID 588492. protection from H2O2 cell death, % at 20 µM. 360,000 tested, 0.63% active. H9c2 cardiomyocytes, H2O2 injury protection, ATPLite, 2 h;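 active = compounds giving at least 50% protection of heart cells from peroxide-induced death in the single-dose screen, raw or plate-pattern-corrected value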
Gli-Sufu antag = Gli-Sufu pathway antagonism. Sufu-KO-LIGHT fibroblasts, Gli luciferase reporter luminescence. 340,000 tested, 0.74% active. inhibition, % at 5 µM;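 active = inhibition above about 55%, limit read from the data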
TAG inh = inhibitors of triacylglycerol accumulation. AID 651582. H9c2 cells, Nile Red lipid (TAG) fluorescence; cells loaded with 200 µM oleic acid. 230,000 tested, 0.66% active. inhibition, % at 12.5 µM;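 active = pattern-corrected inhibition of lipid staining of at least 50% with the nuclear-stain viability signal not falling by more than 50%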
697 NFkB inh = inhibitors of the PMA/ionomycin-induced NF-kB reporter in 697 B cells. 697 B-cell NF-kB luciferase reporter, 16 h. inhibition, % at 4 µM. 330,000 tested, 0.33% active. AID 435022; in the data active = inhibition above about 35%
VP16 Luc counter = inhibits VP16 reporter, flagging COUP-TFII antagonist hits. shares compounds with COUP-TFII inh. HEK293 Gal4-VP16 luciferase reporter, luminescence. inhibition, % at 8.5 µM. 2,500 tested, 25% active. AID 687007; in the data active = inhibition above about 13%
COUP-TFII conf = confirmation of human COUP-TFII (NR2F2) inhibitors. shares compounds with COUP-TFII inh. HEK293 NGFI-A luciferase reporter, luminescence. inhibition, % at 8.5 µM. 2,500 tested, 45% active. AID 687008;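 active = mean inhibition over three repeats above a set limit taken from the earlier primary screen, cut at about 38% in these data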
Numbers stand for hits; i = inactive; nt = no result given.

SMILES	COUP-TFII inh	Jurkat NFkB inh	Cardio protect	Gli-Sufu antag	TAG inh	697 NFkB inh	VP16 Luc counter	COUP-TFII conf
Cc1cc(/C=C2/SC(=S)N(c3cccc(Cl)c3)C2=O)c(C)n1-c1cccnc1	65	i	i	i	i	i	i	64
C[C@H](c1ccccc1)N1C[C@@H](COCc2ccccc2)Oc2cccc(Oc3ccc(F)cc3)c2S1(=O)=O	i	nt	nt	nt	nt	nt	nt	nt
CC1CCN(CC(=O)N2c3ccccc3CC2C)CC1 (stereo not drawn)	i	i	i	i	i	i	nt	nt
Cc1cc2cc3c(cc2n2c(SCC(=O)Nc4nc(-c5ccccc5)cs4)nnc12)OCO3	i	nt	nt	nt	nt	nt	nt	nt
COc1cccc(CNc2nc(NCC3CC3)nc3ccsc23)c1	43	nt	i	nt	i	nt	i	i
O=C1C(=Cc2ccccn2)CCc2ccccc21	i	nt	i	nt	i	nt	nt	nt
C#CCNC(=O)C[C@H]1C[C@@]2(C(=O)OC)C(=C[C@H](C(C)(C)C)O[C@@H]2C)N(Cc2ccc3c(c2)OCO3)C1=O	i	nt	nt	nt	nt	nt	nt	nt
O=C(O)C1C2C=CC(O2)C1C(=O)Nc1ccc2c(c1)OCCO2 (stereo not drawn)	nt	i	nt	nt	nt	i	nt	nt
COC(=O)[C@]1(C#N)CC(=O)N(C)[C@@H]1c1ccccc1	i	nt	nt	nt	nt	nt	nt	nt
C=C1C(=O)[C@]23C[C@H]1CC[C@H]2[C@]1(C)[C@@H](OC(C)=O)CC[C@@](C)(C(=O)OC)[C@H]1C[C@@H]3OC(C)=O	i	nt	i	nt	nt	nt	nt	nt
CC(C)(C)c1ccc(NC(=O)COc2ccc(-n3ccnc3)cc2)cc1	51	i	i	i	i	i	i	47
C[C@H](O)[C@@H]1CN2CCc3ccc(N4CCOCC4)cc3[C@@H]2C[C@@H]1N(C)CC1CCCCC1	i	nt	nt	nt	nt	nt	nt	nt
COc1cc(C(C)=O)ccc1OCC(=O)Nc1ccc(C)c(S(=O)(=O)N2CCCCCC2)c1	47	i	i	i	i	i	i	i
Nc1nc(=O)n(C2CC(O)C(CO)O2)cc1Cl (stereo not drawn)	i	nt	i	nt	nt	nt	nt	nt
CCCn1c(C)cc(C(=O)CN2C(=O)c3ccccc3S2(=O)=O)c1C	85	nt	i	nt	i	nt	77	91
CC(C)[C@H](NC(=O)N1CC(=O)Nc2ccccc21)C(=O)Nc1nccs1	i	i	i	i	nt	i	nt	nt
N#Cc1c(NCc2ccccc2)ccnc1NCc1cccnc1	44.0	i	i	i	i	i	i	42.2
COC(=O)[C@H]1[C@@H](O)[C@@]2(O)c3c(OC)cc(OC)cc3O[C@@]2(c2ccc(OC)cc2)[C@@H]1c1ccc(F)cc1	84	nt	nt	nt	nt	nt	i	65
CCn1c(=O)n(CC)c2cc(N3CCCC3)c(NC(=O)c3cccc(C)c3)cc21	i	i	i	i	nt	i	nt	nt
Cc1cc(NC(=O)CS(=O)(=O)c2cn(Cc3cccc(Br)c3)c3ccccc23)no1	47	nt	i	nt	i	nt	i	i
Cc1ccc2nc(NC(=O)c3ccccn3)sc2c1	58	i	i	78	i	i	i	i
CCCCNC(=O)CCC(=O)NNc1nc2ccccc2c2nc(-c3ccccc3)nn12	i	i	i	i	nt	i	nt	nt
CN(C)CCC(=O)N1C/C(=C/c2ccccc2)C(=O)/C(=C\c2ccccc2)C1	79	nt	i	i	i	nt	81	87
COc1cccc(OCCn2cc(C(C)=O)c3ccccc32)c1	49	i	i	i	i	i	i	43
CN(Cc1cccc2cnccc12)C(=O)c1cc(COc2ccc(F)cc2F)on1	45.0	i	i	i	i	i	i	i
O=C(N=C1N(CC2CC2)CC2(C=C3CCCCC3n3c(=O)n(-c4ccccc4)c(=O)n32)N1C(=O)OCc1ccccc1)c1ccccc1 (stereo not drawn)	i	nt	nt	nt	nt	nt	nt	nt
Cc1ccc(-n2c(SC/C=C/c3ccccc3)nnc2-c2ccco2)cc1	i	nt	nt	nt	nt	nt	nt	nt
COc1ccc(-c2cc(=O)c3cc(C)ccc3[nH]2)cc1	i	i	i	i	i	i	nt	nt
CCOC(=O)/C(=N/Nc1ccccc1)c1csc(Nc2ccccc2)n1	i	i	i	i	nt	i	nt	nt
CCCCCn1c(=O)[nH]c2cc(C(=O)NCCCN(CC)CC)ccc2c1=O	i	i	i	i	i	i	nt	nt

Screens deposited in PubChem by several laboratories.
